Hits are enriched below; roughly 22% of the tested compounds scored in any of these assays.
Measles CPE = protection of cells from measles virus. hit rate 1.5% among 140,000. AID 841. protection (pct of control), % at 4 µM. Measles virus-infected cells, CPE protection, absorbance; in the data active means protection mostly above about 24%, no sharp cut-off; inactive means mostly below about 26%
CYP2C19 act = activators of human cytochrome P450 2C19. recombinant CYP2C19, luciferin-H EGE luminescence; active compounds read high; 0 = fully inhibited enzyme, 1 = untreated enzyme. 96,000 tested, under 10 active. P33261. activation factor at 5 µM. AID 1025;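 active means activation factor of at least 2 at 5 µM in the primary screen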;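 further: 0 = wells with 2.5 mM tranylcypromine and 1 = vehicle-only wells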
CYP2C9 inhib = inhibitors of human CYP2C9; CYP2C9 Supersomes, luciferin-H conversion, luminescence; hit rate 20% among 96,000; inhibition, % at 5 µM;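 active means blocking of liver enzyme CYP2C9 beyond about 50% at 5 µM, limit read from the data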
Target sequence (P11712 whole entry, looked up): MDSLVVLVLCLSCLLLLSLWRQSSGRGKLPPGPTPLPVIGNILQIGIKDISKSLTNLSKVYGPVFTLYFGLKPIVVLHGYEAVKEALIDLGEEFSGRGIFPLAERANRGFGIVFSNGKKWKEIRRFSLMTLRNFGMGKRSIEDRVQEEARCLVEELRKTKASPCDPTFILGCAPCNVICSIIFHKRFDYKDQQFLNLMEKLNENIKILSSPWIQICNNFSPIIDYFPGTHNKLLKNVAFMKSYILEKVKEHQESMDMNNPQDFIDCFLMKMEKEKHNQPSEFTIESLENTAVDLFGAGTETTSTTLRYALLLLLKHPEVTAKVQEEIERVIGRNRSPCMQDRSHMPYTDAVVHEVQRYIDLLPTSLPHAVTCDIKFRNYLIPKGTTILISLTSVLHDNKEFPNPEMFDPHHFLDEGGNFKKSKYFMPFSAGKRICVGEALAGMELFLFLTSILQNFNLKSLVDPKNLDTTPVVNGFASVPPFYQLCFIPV
CYP2C19 inh = blocks human cytochrome P450 2C19. P33261. CYP2C19 Supersomes, luciferin-H EGE luminescence, 30 min. inhibition, % at 5 µM. hit rate 21% among 96,000;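 active means CYP2C19 inhibition above a set limit at 5 µM in the primary screen, cut at about 50% in these data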;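 further: plate controls were negative control wells for no effect and 2.5 mM tranylcypromine positive control for full effect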
CYP2C9 activ = increases human cytochrome P450 2C9 activity. recombinant CYP2C9, luciferin-H conversion, luminescence; active compounds read high; factor 1 = untreated enzyme, 0 = blocked. activation factor at 5 µM. hit rate 1.4% among 96,000;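 active means activation factor of 2 or more for CYP2C9 at a 5 µM dose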;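 further: 0 = sulfaphenazole-blocked wells and 1 = vehicle-only wells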
Active calls of the source: *; nt = no result given.

SMILES | Measles CPE | CYP2C19 act | CYP2C9 inhib | CYP2C19 inh | CYP2C9 activ
c1ccc(CSc2nnc(NC3=NCCCCC3)s2)cc1 | 9 | 0.3 | 37 | 68* | 0.6
COc1ccc(Cn2nnnc2C(c2ccccc2)N2CCN(C3CCCC3)CC2)cc1 (centres undefined) | 6 | 0.2 | 11 | 78* | 0.9
CC1(C)CC2CC(C)(CN2C(=O)COc2cccc3ccccc23)C1 (centres undefined) | 5 | 1 | -57 | 2 | 1.6
CCOC(=O)Nc1sc(C)nc1-c1ccccc1 | 15 | 0.4 | 18 | 61* | 0.8
Cc1ccc(-c2nc3ccc(NS(=O)(=O)c4ccccc4)cc3[nH]2)o1 | 4 | 0 | 100* | 100* | 0
CCOc1ccc(-n2c(=S)sc3c(=O)[nH]c(SCC(=O)NC(C)CC)nc32)cc1 (centres undefined) | 5 | 0.9 | 78* | 11 | 0.2
Cc1ccc(C(=O)C(NC(=O)c2ccco2)N2CCOCC2)cc1 (centres undefined) | 8 | 0.7 | 8 | 31 | 0.9
COc1cc(C(=O)N(Cc2cccc(Cl)c2)C2CCS(=O)(=O)C2)cc(OC)c1OC (centres undefined) | 4 | 1.1 | 12 | -10 | 0.9
CC1CCCCN1S(=O)(=O)c1ccc(NC(=O)c2ccco2)cc1 (centres undefined) | 3 | 0.4 | 72* | 59* | 0.3
Cc1cc(C)nc(NC2=NCC(=O)N2c2ccc(F)c(Cl)c2)n1 | 5 | 1.2 | -21 | -20 | 1.2
Cn1c(=O)oc2cc(S(=O)(=O)N3CCN(c4ccccc4)CC3)ccc21 | 4 | 0.9 | -2 | 11 | 1
Cc1cc(C(=O)Cn2nnc3ccccc3c2=O)c(C)n1Cc1cccs1 | 9 | 0 | 71* | 97* | 0.3
COc1ccc2c(c1)CCC(C)N2S(=O)(=O)c1ccc(C2CNC(=O)C2)cc1 (centres undefined) | 31 | nt | nt | nt | nt
CCCCn1cnc2c([nH]c3ccccc32)c1=O | 13 | 0.7 | 0 | 32 | 1
Cn1c(COc2ccc(Cl)cc2)nnc1SCc1ncc(-c2ccccc2)o1 | 12 | 0.6 | -49 | 45 | 1.5
CC1(C)Cc2c(sc3nnn(Cc4ccc(Cl)cc4)c(=O)c23)CO1 | 7 | nt | nt | nt | nt
CCSC(=O)N(CC)CC(=O)Nc1c(CC)cccc1CC | 32* | 0.6 | 28 | 42 | 0.7
S=C(NC1CCCCC1)N1CCN(c2ccccn2)CC1 | 11 | nt | nt | nt | nt
Cc1cccc(C(=O)NC2CCN(C(=O)N3CCOCC3)CC2)c1 | 42 | 1.1 | -12 | -10 | 1.1
O=C(/C=C/c1ccccc1)NCCc1ccc2c(c1)OCCO2 | 13 | nt | nt | nt | nt
CC(C)n1nc(C(=O)Nc2nc3ccc(S(C)(=O)=O)cc3s2)c2ccccc2c1=O | 19 | 1 | 21 | -3 | 0.8
Cc1[nH]nc(-c2ccc(OCc3cnn(-c4ccccc4)c3)c(C)c2O)c1Oc1ccccc1 | 2 | 0.9 | 23 | 7 | 0.8
CCOc1ccc(NC(=O)c2ccccc2OC)cc1 | 14 | 1 | -227 | 3 | 3.3*
COc1ccc(/C=C2\C(=O)N(c3c(Cl)cc(Cl)cc3Cl)N=C2NC(=O)c2cccc([N+](=O)[O-])c2)cc1 | 8 | nt | nt | nt | nt
N#Cc1cc2c(nc1SCC(O)CS(=O)(=O)Cc1ccc(Cl)cc1)CCCC2 (centres undefined) | 7 | 0.4 | 81* | 59* | 0.2
SMILES | Measles CPE | CYP2C19 act | CYP2C9 inhib | CYP2C19 inh | CYP2C9 activ
O=c1c2ccccc2nc2n1CC/C2=C/N1CCN(c2cccc(C(F)(F)F)c2)CC1 | 19 | 0.9 | -16 | 8 | 1.2
CCn1c(SCC(=O)Nc2nc(-c3ccc(C)cc3)cs2)nnc1-c1ccccc1O | 32* | 0.4 | 72* | 57* | 0.3
Cn1c(SCC(=O)N2CCN(c3ccccc3)CC2)nnc1-c1c[nH]c2ccccc12 | 5 | 0.5 | 16 | 54* | 0.8
Cc1onc(-c2ccccc2)c1C(=O)NCC1COc2ccccc2O1 (centres undefined) | 3 | 0.2 | 43 | 79* | 0.6
O=C(c1ccc2nc3ccccc3c(=O)n2c1)N1CCN(Cc2ccc3c(c2)OCO3)CC1 | 4 | 0.8 | 53* | 25 | 0.5
O=C(Cn1c(NCCO)nc2ccccc21)c1ccc(Cl)cc1 | 19 | 0.9 | 5 | 8 | 1
Cc1cccc(NC(=O)CN(C)S(=O)(=O)c2ccc(Br)cc2)n1 | 23 | 0 | 7 | 96* | 0.9
Cc1cccc(N2CCN(C(=O)CS(=O)(=O)Cc3nc(-c4ccccc4F)oc3C)CC2C)c1 (centres undefined) | 8 | 0.4 | 87* | 56* | 0.1
CCn1nc(C(=O)Nc2ccccc2C)c(Cl)c1Cl | 3 | 0.5 | 55* | 48 | 0.5
